# Experimental data published in PubChem BioAssay (EPA / NIEHS).
# Records with an inconclusive call do not appear. Calls of active or inactive are those of the source. How the source made its calls, unless noted: active means hit-call score of the fitted dose curve at least 0.9, where 1 is the maximum; inconclusive means response in the unintended direction; inactive means score below 0.9.
# Assays:
# [1] = target: human Norepinephrine Transporter (NET), SLC6A2 (gene 6530) (UniProt P23975); test: NVS_TR_hNET: NovaScreen (NVS) Transporter Assay for human Norepinephrine Transporter (NET) (AID 2283377);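 further: cell-free membrane protein extracted from CHO cells expressing human NET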;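 on AC50: displacement of radioligand from human NET seen as loss of scintillation signal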
# Sequence of human Norepinephrine Transporter (NET), SLC6A2 (gene 6530) (P23975 whole entry, looked up): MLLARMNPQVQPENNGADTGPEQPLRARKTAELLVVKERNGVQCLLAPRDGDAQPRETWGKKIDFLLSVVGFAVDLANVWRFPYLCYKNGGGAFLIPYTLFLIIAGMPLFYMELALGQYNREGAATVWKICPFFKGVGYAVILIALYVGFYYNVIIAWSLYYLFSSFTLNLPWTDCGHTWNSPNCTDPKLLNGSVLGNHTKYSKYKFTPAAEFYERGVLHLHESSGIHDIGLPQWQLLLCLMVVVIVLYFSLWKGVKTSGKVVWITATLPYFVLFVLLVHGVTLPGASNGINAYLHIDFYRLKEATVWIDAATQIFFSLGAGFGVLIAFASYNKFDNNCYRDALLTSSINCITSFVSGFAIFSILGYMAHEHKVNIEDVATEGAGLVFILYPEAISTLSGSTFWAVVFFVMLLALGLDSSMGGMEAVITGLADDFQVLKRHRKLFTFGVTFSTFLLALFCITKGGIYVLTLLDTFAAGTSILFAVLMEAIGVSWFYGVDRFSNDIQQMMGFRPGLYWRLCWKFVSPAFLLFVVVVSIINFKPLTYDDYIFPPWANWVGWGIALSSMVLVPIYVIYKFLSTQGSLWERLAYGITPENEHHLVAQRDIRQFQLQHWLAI
# Outline: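 In this cell-free binding screen, chemicals at 25 uM (duplicate) compete with a radioligand for CHO-derived human NET over 1 hour, with filter-based radiodetection.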
# [2] = CEETOX_H295R_OHPREG: CeeTox H295R High-throughput Steroidogenesis Assay for OH-Pregnenolone (OHPREG) (AID 2283434; active means hit-call score of the fitted dose curve at least 0.9, where 1 is the maximum; inactive means score below 0.9); conditions: actives raise or lower the signal
# Outline: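 Readout: HPLC-MS/MS of 17alpha-hydroxypregnenolone in medium after 48 h chemical exposure of H295R cells pretreated with forskolin. Values fitted bidirectionally relative to DMSO; chemicals reducing viability to 20–70% were retested after 10-fold dilution.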
# [3] = CEETOX_H295R_OHPROG: CeeTox H295R High-throughput Steroidogenesis Assay for OH-Progesterone (OHPROG) (AID 2283435; active means hit-call score of the fitted dose curve at least 0.9, where 1 is the maximum; inactive means score below 0.9;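 on AC50: 17alpha-hydroxyprogesterone secreted into medium measured by HPLC-MS/MS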); conditions: actives raise or lower the signal
# Outline: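 Medium steroid levels read by LC-MS/MS after 48 h chemical treatment (0.1% DMSO) of human adrenal H295R cells that had been forskolin-primed (10 uM, 48 h). Gain or loss fitted against DMSO; MTT cytotoxicity checked per well.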
# [4] = CEETOX_H295R_MTT_cell_viability: Viability Assessment in the CeeTox HT-H295R MTT Assay (AID 2283718; active means hit-call score of the fitted dose curve at least 0.9, where 1 is the maximum; inactive means score below 0.9)
# Outline: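 H295R cells prestimulated 48 h with 10 uM forskolin, then exposed 48 h to test chemical (0.1% DMSO final). Viability by MTT (0.5 mg/ml, 4 h, 37 C), absorbance 570/650 nm; percent change versus DMSO, bidirectional fit.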
# [5] = CCTE_Deisenroth_AIME_384WELL_CTox_Active: Cytotoxicity Assessment (CTOX) in CCTE's 384-well Estrogen Receptor Transactivation Assay with AIME metabolic competence (metabolism positive), Deisenroth Lab (AID 2284037);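 further: chemicals first conditioned 2 h by alginate-bound induced rat liver S9 before cells; activity means signal loss indicating cell death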
# Outline: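 VM7Luc4E2 breast cells received medium pre-incubated 2 h with chemical over alginate microspheres holding induced male Sprague Dawley rat liver S9; viability read 24 h later by protease-substrate fluorescence. Loss of signal, bidirectional fit, 0.002–200 uM.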
# SERPINA7 (gene 6906) = test: CCTE_GLTED_hTBG: CCTE's human Thyroxine-binding Globulin (TBG) Inhibition Assay, Great Lakes Toxicology and Ecology Division (GLTED) Lab (AID 2284343);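 further: active chemicals lower fluorescence versus DMSO baseline by displacing probe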
# Outline: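 Cell-free displacement of the fluorescent probe ANSA from human thyroxine-binding globulin after 2 h exposure. Read-out at ex 380/em 475 nm; DMSO baseline.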
# [6] = target: rat Thyrotropin Releasing Hormone Receptor (TRH), Trhr (gene 25570) (UniProt Q01717); test: NVS_GPCR_rTRH: NovaScreen (NVS) G Protein-Coupled Receptor Assay for rat Thyrotropin Releasing Hormone Receptor (TRH) (AID 2283329);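 further: hit means lower bound tracer signal versus DMSO baseline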
# Sequence of rat Thyrotropin Releasing Hormone Receptor (TRH), Trhr (gene 25570) (Q01717 whole entry, looked up): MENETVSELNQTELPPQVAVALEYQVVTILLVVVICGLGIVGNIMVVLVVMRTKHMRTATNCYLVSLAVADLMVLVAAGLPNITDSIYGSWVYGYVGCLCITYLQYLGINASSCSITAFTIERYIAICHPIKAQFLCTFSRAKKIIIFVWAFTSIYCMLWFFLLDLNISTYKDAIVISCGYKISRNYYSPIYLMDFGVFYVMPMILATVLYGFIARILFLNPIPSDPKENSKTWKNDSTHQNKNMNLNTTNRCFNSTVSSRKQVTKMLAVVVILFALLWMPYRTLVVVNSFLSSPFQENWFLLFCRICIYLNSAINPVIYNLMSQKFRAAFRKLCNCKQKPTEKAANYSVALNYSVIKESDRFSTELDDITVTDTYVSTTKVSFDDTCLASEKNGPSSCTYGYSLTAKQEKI
# Outline: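 Competitive radioligand binding on rat forebrain membrane preparations, with filtration and scintillation readout after 4 h. Primary testing in duplicate at 25 uM; actives confirmed in concentration-response. DMSO defined baseline.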
# [7] = target: Estrogen receptor (Homo sapiens) (UniProt P03372); test: OT_ER_ERaERa_1440: Odyssey Thera (OT) 24-hour HEK293T Protein-Complementation Assay for Estrogen Receptor-alpha/-alpha Homodimer (AID 2283349);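 further: hits raise fluorescence above DMSO for agonists and antagonists alike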
# Sequence of Estrogen receptor (Homo sapiens) (P03372 whole entry, looked up, the tested form may be a part): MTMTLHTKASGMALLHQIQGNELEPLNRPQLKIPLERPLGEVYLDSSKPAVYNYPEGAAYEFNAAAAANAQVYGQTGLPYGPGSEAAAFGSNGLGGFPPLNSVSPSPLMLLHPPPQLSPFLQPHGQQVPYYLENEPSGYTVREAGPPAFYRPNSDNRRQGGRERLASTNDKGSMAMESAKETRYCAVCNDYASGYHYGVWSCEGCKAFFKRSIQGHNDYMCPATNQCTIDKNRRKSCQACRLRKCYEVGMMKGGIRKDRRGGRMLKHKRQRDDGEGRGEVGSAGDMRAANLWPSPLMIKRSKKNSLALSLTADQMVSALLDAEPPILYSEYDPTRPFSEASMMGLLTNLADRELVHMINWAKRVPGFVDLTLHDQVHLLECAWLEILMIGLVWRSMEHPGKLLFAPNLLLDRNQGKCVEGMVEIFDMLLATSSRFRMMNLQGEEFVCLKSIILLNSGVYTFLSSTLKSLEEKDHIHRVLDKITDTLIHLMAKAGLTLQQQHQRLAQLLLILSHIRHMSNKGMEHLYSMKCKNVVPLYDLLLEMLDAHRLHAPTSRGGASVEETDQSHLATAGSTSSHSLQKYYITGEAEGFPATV
# Outline: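 Stably transfected HEK293T; ERα LBD homodimer PCA. 24 h dosing, fluorescence intensity read, gain-of-signal vs DMSO.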
# [8] = target: Estrogen receptor (Homo sapiens) (UniProt P03372); test: OT_ER_ERaERa_0480: Odyssey Thera (OT) 8-hour HEK293T Protein-Complementation Assay for Estrogen Receptor-alpha/-alpha Homodimer (AID 2283351);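 further: rise in fluorescence from reassembled reporter fragments on ERα LBD homodimer in nucleus or whole cell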
# Outline: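 HEK293T cells stably expressing a PCA pair of ER alpha LBD (residues 310-547) were dosed for 8 hours. The gain in fluorescence intensity, nuclear for agonists and whole-cell for antagonists, was measured by laser scanning cytometry against DMSO vehicle.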
# [9] = target: human Peroxisome Proliferator-activated Receptor alpha (PPARa), PPARA (gene 5465) (UniProt Q07869); test: NVS_NR_hPPARa: NovaScreen (NVS) Nuclear Receptor Binding Assay for human Peroxisome Proliferator-activated Receptor alpha (PPARa) (AID 2283359);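 further: activity means loss of TR-FRET signal versus DMSO baseline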
# Sequence of human Peroxisome Proliferator-activated Receptor alpha (PPARa), PPARA (gene 5465) (Q07869 whole entry, looked up): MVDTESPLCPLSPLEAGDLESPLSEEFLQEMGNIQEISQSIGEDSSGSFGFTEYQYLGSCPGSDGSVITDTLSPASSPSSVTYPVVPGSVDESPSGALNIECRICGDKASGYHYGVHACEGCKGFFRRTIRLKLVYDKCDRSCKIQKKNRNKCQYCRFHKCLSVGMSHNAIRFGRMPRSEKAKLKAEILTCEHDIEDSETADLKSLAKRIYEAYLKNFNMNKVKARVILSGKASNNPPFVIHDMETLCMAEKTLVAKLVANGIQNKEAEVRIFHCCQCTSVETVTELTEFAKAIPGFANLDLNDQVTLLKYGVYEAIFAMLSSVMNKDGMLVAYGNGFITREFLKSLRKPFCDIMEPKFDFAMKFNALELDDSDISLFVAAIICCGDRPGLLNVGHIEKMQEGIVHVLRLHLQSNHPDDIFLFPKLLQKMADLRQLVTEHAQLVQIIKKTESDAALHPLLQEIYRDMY
# Outline: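 One-hour incubation, cell-free extracted protein, TR-FRET binding readout; signal loss vs DMSO scored. Screen: 25 uM duplicates, confirmatory dose series for actives.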
# [10] = target: Estrogen receptor (Homo sapiens) (UniProt P03372); test: OT_ERa_GFPERaERE_0480: Odyssey Thera (OT) 8-hour HeLa Transcription Induction Assay for Estrogen Receptor (AID 2283381; active means hit-call score of the fitted dose curve at least 0.9, where 1 is the maximum; inactive means score below 0.9)
# Outline: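 Fluorescence microscopy with high-content image analysis measures ERE-driven GFP induction in HeLa cells at 8 h post-dose. Increases fitted against DMSO baseline.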
# [11] = target: Estrogen receptor (Homo sapiens) (UniProt P03372); test: OT_ERa_GFPERaERE_0120: Odyssey Thera (OT) 2-hour HeLa Transcription Induction Assay for Estrogen Receptor (AID 2283382)
# Outline: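 Fluorescence-microscopy images of the GFP-ERα/ERE reporter, scored by high-content image algorithms, give the readout. HeLa exposure lasted 2 h, and only signal increase over DMSO was fitted.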
# [12] = tested on: Thyroperoxidase (TPO), gene 54314; test: CCTE_Simmons_AUR_rTPO: CCTE's Amplex UltraRed Assay for Thyroperoxidase (TPO) Inhibition, Simmons Lab (AID 2283662);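 further: potency for loss of signal meaning inhibition of peroxidase activity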
# Outline: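 Rat thyroid microsomes (5 ug protein) were incubated with test compound (8 concentrations, 5 nM–87.5 uM final, 0.5% DMSO), 25 uM Amplex UltraRed and 300 uM H2O2 in 200 mM phosphate buffer for 30 min at 37C in the dark; fluorescence read at 544/590 nm.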
# [13] = target: Luciferin 4-monooxygenase (Photinus pyralis) (UniProt P08659); test: CCTE_Simmons_QuantiLum_inhib_2: CCTE's Firefly Luciferase Inhibition Assay, Simmons Lab (AID 2283767);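 on AC50: potency for inhibitors that lower luciferase luminescence relative to DMSO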
# Sequence of Luciferin 4-monooxygenase (Photinus pyralis) (P08659 whole entry, looked up): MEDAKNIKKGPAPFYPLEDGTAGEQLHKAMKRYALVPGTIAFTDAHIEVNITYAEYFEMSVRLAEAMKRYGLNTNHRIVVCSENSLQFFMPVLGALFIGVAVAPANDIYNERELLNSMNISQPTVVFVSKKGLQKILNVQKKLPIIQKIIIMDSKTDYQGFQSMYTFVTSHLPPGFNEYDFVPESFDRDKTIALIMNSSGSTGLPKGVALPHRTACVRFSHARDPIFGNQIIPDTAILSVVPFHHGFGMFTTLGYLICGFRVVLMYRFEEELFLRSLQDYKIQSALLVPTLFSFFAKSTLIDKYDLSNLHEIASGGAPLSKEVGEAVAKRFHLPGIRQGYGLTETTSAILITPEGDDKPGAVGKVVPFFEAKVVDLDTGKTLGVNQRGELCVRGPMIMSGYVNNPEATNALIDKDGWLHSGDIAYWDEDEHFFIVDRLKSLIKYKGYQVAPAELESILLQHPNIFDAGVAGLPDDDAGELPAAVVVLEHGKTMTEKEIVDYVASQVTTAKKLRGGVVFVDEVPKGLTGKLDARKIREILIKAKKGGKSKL
# Outline: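 Eight test concentrations, 5 nM up to 87.5 uM final, preincubated 30min at 37C in the dark with purified luciferase (0.5% DMSO final). Detection reagent (150uM D-luciferin, 147uM dATP, 75uM CoA, pH 7.8) injected per well before kinetic luminescence read; three replicates.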
# [14] = CCTE_Padilla_ZF_Score.General: CCTE's 144 Hour Post-fertilization zebrafish Assay Score for General Malformation, Padilla Lab (AID 2284411; active means hit-call score of the fitted dose curve at least 0.9, where 1 is the maximum; inactive means score below 0.9)
# Outline: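 Malformation, death and hatching were scored at 6 dpf by two blinded observers under a stereo microscope. Embryos were dosed singly from 6-8 hpf in sealed plates of 10% Hanks' at 26C and rinsed on 5 dpf; DMSO baseline.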
# TTR (gene 7276) = test: CCTE_GLTED_hTTR_0.125uM: CCTE's human Transthyretin (hTTR) Inhibition Assay, with 0.125uM TTR, Great Lakes Toxicology and Ecology Division (GLTED) Lab (AID 2284431; active means hit-call score of the fitted dose curve at least 0.9, where 1 is the maximum; inactive means score below 0.9;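 further: hits lower the fluorescence signal relative to DMSO baseline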)
# Outline: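 TTR 0.125uM + test chemical, 2 h; ANSA probe displacement; ex 380/em 475 fluorescence; signal loss vs DMSO control.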
# [15] = target: Nuclear receptor subfamily 1 group I member 2 (Homo sapiens) (UniProt O75469); test: NVS_NR_hPXR: NovaScreen (NVS) Nuclear Receptor Binding Assay for human Pregnane X Receptor (PXR) (AID 2283365);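 further: a drop in FRET signal versus DMSO baseline means the compound binds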
# Sequence of Nuclear receptor subfamily 1 group I member 2 (Homo sapiens) (O75469 whole entry, looked up): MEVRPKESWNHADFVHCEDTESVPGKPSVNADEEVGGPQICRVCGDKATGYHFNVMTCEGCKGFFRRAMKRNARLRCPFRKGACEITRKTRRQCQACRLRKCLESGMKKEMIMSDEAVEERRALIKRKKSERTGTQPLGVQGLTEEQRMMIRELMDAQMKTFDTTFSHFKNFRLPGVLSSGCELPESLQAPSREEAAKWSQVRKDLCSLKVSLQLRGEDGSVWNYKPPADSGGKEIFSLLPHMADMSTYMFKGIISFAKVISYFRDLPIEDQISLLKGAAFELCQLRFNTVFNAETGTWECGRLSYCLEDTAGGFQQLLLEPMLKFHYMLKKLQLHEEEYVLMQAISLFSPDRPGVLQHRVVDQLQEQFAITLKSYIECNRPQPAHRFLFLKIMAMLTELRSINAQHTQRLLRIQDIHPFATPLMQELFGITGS
# Outline: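 TR-FRET signal read at 2 h in a cell-free human PXR binding format. DMSO served as negative control and baseline; activity scored as signal loss. Single-concentration duplicate screen (25 uM), then concentration-response follow-up.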
# [16] = tested on: Sodium/Iodide Symporter (NIS), SLC5A5 (gene 6528); test: CPHEA_Stoker_NIS_Inhibition_RAIU: CPHEA's Radioactive Iodide Uptake (RAIU) Assay for Sodium/Iodide Symporter (NIS) Inhibition, Stoker and Laws Labs (AID 2283841)
# Outline: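 Iodide uptake read as CPM of intracellular 125I (final 329 pM) after 2 h room-temperature exposure in HEPES-buffered HBSS, pH 7.4. Human NIS-expressing HEK293T cells; six concentrations 0.001–100 uM, 0.5% DMSO, normalised to DMSO wells.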
# [17] = target: human Phosphoinositide 3-kinase alpha (PI3Ka), PIK3CA (gene 5290) (UniProt P42336); test: NVS_ENZ_hPI3Ka: NovaScreen (NVS) Enzymatic Assay for human Phosphoinositide 3-kinase alpha (PI3Ka) (AID 2283196)
# Sequence of human Phosphoinositide 3-kinase alpha (PI3Ka), PIK3CA (gene 5290) (P42336 whole entry, looked up): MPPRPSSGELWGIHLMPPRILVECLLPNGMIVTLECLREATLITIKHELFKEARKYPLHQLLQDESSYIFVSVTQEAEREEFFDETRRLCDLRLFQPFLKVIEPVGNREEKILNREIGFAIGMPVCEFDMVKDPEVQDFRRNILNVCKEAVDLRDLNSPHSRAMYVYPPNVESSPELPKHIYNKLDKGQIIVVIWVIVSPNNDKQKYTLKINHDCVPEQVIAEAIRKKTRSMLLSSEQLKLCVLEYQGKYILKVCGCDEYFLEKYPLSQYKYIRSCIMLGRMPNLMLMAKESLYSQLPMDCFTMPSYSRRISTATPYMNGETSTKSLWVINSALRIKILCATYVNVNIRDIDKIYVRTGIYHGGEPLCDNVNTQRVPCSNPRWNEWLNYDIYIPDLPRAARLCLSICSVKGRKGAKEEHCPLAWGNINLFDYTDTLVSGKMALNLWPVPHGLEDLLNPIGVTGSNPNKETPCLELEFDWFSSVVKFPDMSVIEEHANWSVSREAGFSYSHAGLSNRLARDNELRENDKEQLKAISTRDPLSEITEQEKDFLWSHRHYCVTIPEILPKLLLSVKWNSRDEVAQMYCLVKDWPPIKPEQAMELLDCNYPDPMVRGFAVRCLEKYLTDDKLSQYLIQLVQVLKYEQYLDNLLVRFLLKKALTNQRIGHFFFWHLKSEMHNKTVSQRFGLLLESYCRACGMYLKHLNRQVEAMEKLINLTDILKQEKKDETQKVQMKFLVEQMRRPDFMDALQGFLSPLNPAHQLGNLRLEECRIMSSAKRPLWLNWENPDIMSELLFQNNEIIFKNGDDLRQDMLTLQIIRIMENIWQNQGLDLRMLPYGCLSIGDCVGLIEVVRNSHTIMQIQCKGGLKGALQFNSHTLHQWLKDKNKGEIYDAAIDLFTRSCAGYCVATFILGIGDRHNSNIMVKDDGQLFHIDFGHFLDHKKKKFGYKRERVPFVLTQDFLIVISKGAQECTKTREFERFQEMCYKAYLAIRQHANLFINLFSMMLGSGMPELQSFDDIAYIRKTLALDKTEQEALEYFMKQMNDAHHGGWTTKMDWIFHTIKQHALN
# Outline: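 Enzyme activity as fluorescence after mobility-shift separation of substrate and product, 1 h reaction, recombinant human PI3Kα; concentration-response to 50 uM max for chemicals passing a 25 uM duplicate screen.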
# [18] = target: Peroxisome proliferator-activated receptor gamma (Homo sapiens) (UniProt P37231); test: NVS_NR_hPPARg: NovaScreen (NVS) Nuclear Receptor Binding Assay for human Peroxisome Proliferator-activated Receptor gamma (PPARg) (AID 2283370)
# Sequence of Peroxisome proliferator-activated receptor gamma (Homo sapiens) (P37231 whole entry, looked up): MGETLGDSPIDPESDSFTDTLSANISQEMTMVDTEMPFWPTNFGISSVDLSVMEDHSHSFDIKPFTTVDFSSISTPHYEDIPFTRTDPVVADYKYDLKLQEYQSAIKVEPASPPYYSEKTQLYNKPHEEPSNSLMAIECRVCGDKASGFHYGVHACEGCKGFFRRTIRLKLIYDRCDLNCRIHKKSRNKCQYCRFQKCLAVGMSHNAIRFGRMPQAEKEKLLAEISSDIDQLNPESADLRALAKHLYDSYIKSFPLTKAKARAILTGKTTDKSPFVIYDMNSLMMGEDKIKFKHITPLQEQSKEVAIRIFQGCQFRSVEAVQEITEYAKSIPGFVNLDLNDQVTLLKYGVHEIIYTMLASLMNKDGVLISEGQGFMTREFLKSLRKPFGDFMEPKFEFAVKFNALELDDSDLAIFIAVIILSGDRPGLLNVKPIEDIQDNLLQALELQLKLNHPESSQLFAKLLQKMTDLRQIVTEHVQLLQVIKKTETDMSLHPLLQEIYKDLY
# Outline: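 FP read-out, 2 h post-dose, cell-free extracted receptor protein. Signal loss vs DMSO negative control = binding activity. Single-conc duplicate HTS at 25 uM; concentration-response follow-up for actives.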
smiles,measurement,setting,value
O=C1NC(=O)[C@@H]2CC=CC[C@H]12,outcome,[1],inactive
CCCCOC(=O)COc1ccc(Cl)cc1Cl,outcome,[2],inactive
same,AC50,[3],74.6 µM (active)
same,outcome,[4],inactive
same,outcome,[5],inactive
same,AC50,SERPINA7 (gene 6906),9.59 µM (active)
CCCCCCC1CCC(=O)O1 (centres undefined),outcome,[6],inactive
same,outcome,[7],inactive
same,outcome,[8],inactive
same,outcome,[9],inactive
same,outcome,[10],inactive
same,outcome,[11],inactive
Sc1nc2ccccc2s1,outcome,[9],inactive
same,AC50,[12],1.42 µM (active)
same,outcome,[4],inactive
same,outcome,[13],inactive
same,AC50,SERPINA7 (gene 6906),50 µM (active)
same,AC50,[14],5.5 µM (active)
same,AC50,TTR (gene 7276),9.1 µM (active)
O=C(c1ccccc1)c1ccccc1O,AC50,SERPINA7 (gene 6906),17.9 µM (active)
same,AC50,TTR (gene 7276),1.05 µM (active)
CCC(C)=NO,outcome,[1],inactive
same,outcome,[5],inactive
CCCCC(CC)COC(=O)CS (centres undefined),outcome,[9],inactive
same,AC50,[12],25.6 µM (active)
same,outcome,[13],inactive
CC(C)CC(=O)CC(C)CC(C)C (centres undefined),outcome,[14],inactive
COC(=O)[C@]1(C)CCC[C@@]2(C)[C@H]1CC=C1C=C(C(C)C)CC[C@@H]12,outcome,[6],inactive
same,outcome,[15],inactive
same,outcome,[16],inactive
O=C(Oc1ccccc1)c1ccccc1,outcome,[6],inactive
same,AC50,SERPINA7 (gene 6906),8.47 µM (active)
same,AC50,TTR (gene 7276),24.2 µM (active)
CC(=O)CCc1ccccc1,outcome,[17],inactive
CCCOCCC,outcome,[17],inactive
CN(C)c1ccc(C(c2ccccc2)c2ccc(N(C)C)cc2)cc1,AC50,[1],31.7 µM (active)
same,AC50,[12],10.6 µM (active)
same,outcome,[13],inactive
same,AC50,[14],22.3 µM (active)
CC/C=C\CCO,outcome,[5],inactive
Cc1cccnc1,outcome,[18],inactive
same,outcome,[16],inactive
same,outcome,[14],inactive
Cc1cc(C)c(S(=O)(=O)O)cc1N=Nc1cc(S(=O)(=O)O)c2ccccc2c1O,outcome,[6],inactive
same,outcome,[18],inactive
same,AC50,[12],14.5 µM (active)
same,AC50,[13],2.98 µM (active)
CCO[Si](CCCN)(OCC)OCC,outcome,[7],inactive
same,outcome,[8],inactive
same,outcome,[10],inactive
same,outcome,[11],inactive
same,outcome,[2],inactive
same,outcome,[3],inactive
same,outcome,[4],inactive
CC1(C)S[C@@H]2[C@H](NC(=O)[C@H](N)c3ccccc3)C(=O)N2[C@H]1C(=O)O,AC50,[17],12.5 µM (active)
CN(C)CCC(c1ccc(Cl)cc1)c1ccccn1 (centres undefined),AC50,[1],7.29 µM (active)
same,outcome,[14],inactive
Nc1ccc(S(=O)(=O)Nc2cnc3ccccc3n2)cc1,outcome,[15],inactive
same,AC50,[12],0.715 µM (active)
same,outcome,[13],inactive
c1ccc(CNc2ncnc3nc[nH]c23)cc1,outcome,[2],inactive
same,outcome,[3],inactive
same,outcome,[4],inactive
CC(C)CC(=O)CC(C)C,outcome,[5],inactive
Cc1cc(-n2nc3ccc(Cl)cc3n2)c(O)c(C(C)(C)C)c1,outcome,[14],inactive
O=C(O)c1ccccc1C(=O)O,outcome,[7],inactive
same,outcome,[8],inactive
same,outcome,[10],inactive
same,outcome,[11],inactive
same,outcome,[4],inactive
O=C(OCc1ccccc1)c1ccccc1,outcome,[15],inactive
same,outcome,[16],inactive
same,AC50,TTR (gene 7276),20.7 µM (active)
O=C(CC(C(=O)OC1CCCCC1)S(=O)(=O)O)OC1CCCCC1 (centres undefined),AC50,[15],8.32 µM (active)
same,outcome,[18],inactive
Cc1cc2nc3c(=O)[nH]c(=O)nc-3n(C[C@H](O)[C@H](O)[C@H](O)CO)c2cc1C,AC50,[16],25.8 µM (active)
Cc1cc(O)cc(C)c1Cl,outcome,[9],inactive
same,outcome,[2],inactive
same,AC50,[3],13.8 µM (active)
same,outcome,[4],inactive
same,AC50,SERPINA7 (gene 6906),22.3 µM (active)
same,AC50,TTR (gene 7276),7.71 µM (active)
CCCCCCCCCCCCCCCCCC[N+](C)(C)C,AC50,[17],3.68 µM (active)
same,AC50,[1],2.93 µM (active)
same,outcome,[14],inactive
C=C1CC[C@H]2C[C@@H]1C2(C)C,outcome,[6],inactive
same,outcome,[7],inactive
same,outcome,[8],inactive
same,outcome,[15],inactive
same,outcome,[10],inactive
same,outcome,[11],inactive
Cc1ccccc1S(N)(=O)=O,outcome,[17],inactive
CC1=NN(c2cc(Cl)c(S(=O)(=O)O)cc2Cl)C(=O)C1N=Nc1ccc(S(=O)(=O)O)cc1 (centres undefined),outcome,[9],inactive
same,AC50,SERPINA7 (gene 6906),39.4 µM (active)
same,AC50,TTR (gene 7276),18.8 µM (active)
F[B-](F)(F)F,outcome,[18],inactive
same,AC50,[16],0.82 µM (active)
C1=CCC=C1,outcome,[5],inactive
CCOC(=O)c1ccccc1,outcome,[7],inactive
same,outcome,[8],inactive
same,outcome,[15],inactive
same,outcome,[18],inactive
same,outcome,[10],inactive
same,outcome,[11],inactive
